In all, about 81,000 sequences were measured (“one-hybrid fitness for binding parS DNA”: median about -0.17, highest 2% from about 0.51 on). What follows is part of a selection rich in the highest values, with near analogues and random picks from the rest.
B1: Caulobacter ParB omega fusion; a variant is named by its letters at X, in order, B8GW30 (parent)
chain: MESVVVGEPGMSEGRRGLGRGLSALLGEVDAAPAQAPGEQLGGSREAPIEILQRNPDQPRRTFREEDLEDLSNSIREKGVLQPILVRPSPDTAGEYQIVAGERAWRAAQRAGLKTVPIMVRELDDLAVLEIGIIENVQRADLNVLEEALSYKVLMEKFERTQENIAQTIGKSXSHVANXMRLLXLPDEVQSYLVSGELTAXHARAIAAAADPVALAKQIIEGGLSVRETEALARKAPNLSAGKSKGGRPPRVKDTDTQALESDLSSVLGLDVSIDHRGSTGTLTITYATLEQLDDLCNRLTRGI

Variants of: B1
Test: one-hybrid fitness for binding parS DNA (scaled: cognate 1, non-cognate 0); higher = stronger binding
Details: with parS DNA site
Procedure, shortened: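 Bacterial one-hybrid selection in E. coli USO rpoZ- hisB- pyrF- with a HIS3 reporter carrying the site 19 bp from the promoter, screening Caulobacter ParB libraries with four specificity codons randomised (NNS). Cells grew 48 hours at 37°C on M9-minus-histidine plus 0.1 mM IPTG and 5 mM 3-AT. Plasmids before and after selection were Illumina-sequenced, three replicate libraries pooled, and variants under 10 reads dropped. Fitness is the log change in variant-to-wild-type read ratio, rescaled to cognate 1, non-cognate 0.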

CKLV and MLGM cannot be ordered by “one-hybrid fitness for binding parS DNA” value: no more than 0.2 for the first, no more than 0.2 for the second.

PIWC and MSNM cannot be ordered by “one-hybrid fitness for binding parS DNA” value: no more than 0.2 for the first, no more than 0.2 for the second.

Compared with WLDE, RCVA is higher in “one-hybrid fitness for binding parS DNA” value: no more than 0.2 for the first, 0.581 for the second.

REVA and RPVA cannot be ordered by “one-hybrid fitness for binding parS DNA” value: no more than 0.2 for the first, no more than 0.2 for the second.

Compared with RSVA, RGVA is lower in “one-hybrid fitness for binding parS DNA” value: 0.515 for the first, no more than 0.2 for the second.

SKAI and SIHL cannot be ordered by “one-hybrid fitness for binding parS DNA” value: no more than 0.2 for the first, no more than 0.2 for the second.

MVSE and GMRV cannot be ordered by “one-hybrid fitness for binding parS DNA” value: no more than 0.2 for the first, no more than 0.2 for the second.

ETNG and CGAE cannot be ordered by “one-hybrid fitness for binding parS DNA” value: no more than 0.2 for the first, no more than 0.2 for the second.

First: RSKD
Second: RCKS
The “one-hybrid fitness for binding parS DNA” value of the first is lower: no more than 0.2 for the first, 0.836 for the second.

RCKD and RPKS cannot be ordered by “one-hybrid fitness for binding parS DNA” value: no more than 0.2 for the first, no more than 0.2 for the second.

First: RSKS
Second: RSKH
The “one-hybrid fitness for binding parS DNA” value of the first is higher: 0.883 for the first, 0.274 for the second.

AQTD and DWLL cannot be ordered by “one-hybrid fitness for binding parS DNA” value: no more than 0.2 for the first, no more than 0.2 for the second.

YIPE and CIRT cannot be ordered by “one-hybrid fitness for binding parS DNA” value: no more than 0.2 for the first, no more than 0.2 for the second.

PNRV and RGCK cannot be ordered by “one-hybrid fitness for binding parS DNA” value: no more than 0.2 for the first, no more than 0.2 for the second.

First: RGIC
Second: RGKC
The “one-hybrid fitness for binding parS DNA” value of the first is lower: 0.422 for the first, 0.833 for the second.

Going from RGPC to RGLC, the “one-hybrid fitness for binding parS DNA” value rises from 0.217 to 0.537.

RGCF and RGLR cannot be ordered by “one-hybrid fitness for binding parS DNA” value: no more than 0.2 for the first, no more than 0.2 for the second.

Going from RGVC to RGLM, the “one-hybrid fitness for binding parS DNA” value falls from 0.445 to no more than 0.2.

First: RGYC
Second: RGCC
The “one-hybrid fitness for binding parS DNA” value of the first is lower: 0.527 for the first, 0.534 for the second.

RGKH and ESDG cannot be ordered by “one-hybrid fitness for binding parS DNA” value: no more than 0.2 for the first, no more than 0.2 for the second.

QSSQ and TSPP cannot be ordered by “one-hybrid fitness for binding parS DNA” value: no more than 0.2 for the first, no more than 0.2 for the second.

Compared with RRPY, GLPL is lower in “one-hybrid fitness for binding parS DNA” value: 0.315 for the first, no more than 0.2 for the second.

LLVN and YATP cannot be ordered by “one-hybrid fitness for binding parS DNA” value: no more than 0.2 for the first, no more than 0.2 for the second.

THMC and ASRN cannot be ordered by “one-hybrid fitness for binding parS DNA” value: no more than 0.2 for the first, no more than 0.2 for the second.

Going from HKPA to RGDC, the “one-hybrid fitness for binding parS DNA” value rises from no more than 0.2 to 0.467.

First: RGWC
Second: RGHC
The “one-hybrid fitness for binding parS DNA” value of the first is lower: 0.504 for the first, 0.59 for the second.

First: RGAC
Second: RGEC
The “one-hybrid fitness for binding parS DNA” value of the first is higher: 0.584 for the first, 0.449 for the second.

First: RGHY
Second: RGNC
The “one-hybrid fitness for binding parS DNA” value of the first is lower: no more than 0.2 for the first, 0.716 for the second.

First: RGAQ
Second: RGFC
The “one-hybrid fitness for binding parS DNA” value of the first is lower: no more than 0.2 for the first, 0.454 for the second.

Compared with RGNN, RGRC is higher in “one-hybrid fitness for binding parS DNA” value: 0.321 for the first, 0.798 for the second.

RGHR and SREL cannot be ordered by “one-hybrid fitness for binding parS DNA” value: no more than 0.2 for the first, no more than 0.2 for the second.

FTNN and MTRS cannot be ordered by “one-hybrid fitness for binding parS DNA” value: no more than 0.2 for the first, no more than 0.2 for the second.

DMPV and RDMM cannot be ordered by “one-hybrid fitness for binding parS DNA” value: no more than 0.2 for the first, no more than 0.2 for the second.

LDNS and QVVM cannot be ordered by “one-hybrid fitness for binding parS DNA” value: no more than 0.2 for the first, no more than 0.2 for the second.

Going from RGQC to RGGM, the “one-hybrid fitness for binding parS DNA” value falls from 0.649 to no more than 0.2.

Compared with RGGC, RGSK is lower in “one-hybrid fitness for binding parS DNA” value: 0.594 for the first, no more than 0.2 for the second.

First: RGGR
Second: RGSC
The “one-hybrid fitness for binding parS DNA” value of the first is lower: no more than 0.2 for the first, 0.672 for the second.

RGQK and RGQF cannot be ordered by “one-hybrid fitness for binding parS DNA” value: no more than 0.2 for the first, no more than 0.2 for the second.

RGSF and AAYP cannot be ordered by “one-hybrid fitness for binding parS DNA” value: no more than 0.2 for the first, no more than 0.2 for the second.

First: DGHR
Second: WKKW
The “one-hybrid fitness for binding parS DNA” value of the first is lower: no more than 0.2 for the first, 0.229 for the second.

LCSR and YTPT cannot be ordered by “one-hybrid fitness for binding parS DNA” value: no more than 0.2 for the first, no more than 0.2 for the second.

AYYS and SYRV cannot be ordered by “one-hybrid fitness for binding parS DNA” value: no more than 0.2 for the first, no more than 0.2 for the second.
